Sampled rows, rich in hits. Any-hit rate of the full collection: about 6.1%.
DRD3 agonist – agonists of human D3 dopamine receptor. P35462. AID 652048. 0.58% of 410,000 active. D3R DiscoveRx beta-arrestin cells, luminescence, 90 min. max activation, %; in the data active means max activation above about 30%; further: 0% is about no effect
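Agonist mode: compounds and dopamine controls were applied to plated cells for 90 min at 37 degrees C after an overnight attachment at 1500 cells/well. Luminescent read-out followed 30 - 60 minutes at room temperature with DiscoveRx detection reagent.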
D1 ag – activates the human D1 dopamine receptor; AID 504660; HEK293 T-REx D1 cells, calcium flux, agonist mode; 1% of 360,000 active; activation, % at 2 µM; P21728; in the data active means activation above about 30%; further: 0% is about no effect
Target sequence (P21728 whole entry, looked up): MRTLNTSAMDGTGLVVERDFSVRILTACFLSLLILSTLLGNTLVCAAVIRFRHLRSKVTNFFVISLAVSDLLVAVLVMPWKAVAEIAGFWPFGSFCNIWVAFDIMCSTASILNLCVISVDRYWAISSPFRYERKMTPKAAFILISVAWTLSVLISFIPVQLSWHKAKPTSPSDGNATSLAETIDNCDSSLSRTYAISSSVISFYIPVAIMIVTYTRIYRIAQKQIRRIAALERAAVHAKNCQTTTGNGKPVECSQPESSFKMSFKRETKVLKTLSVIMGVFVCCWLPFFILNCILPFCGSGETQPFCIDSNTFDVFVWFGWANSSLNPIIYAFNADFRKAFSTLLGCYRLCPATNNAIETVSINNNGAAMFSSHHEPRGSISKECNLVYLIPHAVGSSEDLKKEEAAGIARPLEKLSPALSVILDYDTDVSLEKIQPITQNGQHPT
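Inducible HEK293 T-REx D1 cells, force-coupled to calcium signalling, were plated at 4000 cells/well with tetracycline and held overnight at 30 C. After no-wash calcium dye loading, compound-evoked calcium rise over 180 s flagged agonists.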
D1 antag – blocks dopamine activation of the human D1 receptor. P21728. HEK293 TREx D1 cells, calcium flux, dopamine EC80; stronger effect = lower value. activity change, negative = inhibition, % at 10 µM. 3.2% of 360,000 active. AID 504652; in the data active means activity change below about -30%; further: on the % scale 0 is the no-effect control and ±100 the full control effect
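Tetracycline-induced HEK293 T-REx cells with force-coupled D1 receptor were loaded with a no-wash calcium dye. Compound was added after a 10 s baseline and read kinetically for 180 s; EC80 dopamine was then added and calcium flux followed another 180 s.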
D3 antag – blocks the human D3 dopamine receptor | 2.5% of 360,000 active | max response, negative = inhibition, % | AID 652054 | D3R cells, DiscoveRx beta-arrestin luminescence, antagonist mode; stronger effect = lower value; in the data active means max response below about -50%; further: on the % scale 0 is the no-effect control and ±100 the full control effect
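Cells plated overnight at 1500 cells/well, then exposed to library compounds with dopamine controls for 90 minutes at 37 degrees C. DiscoveRx reagent added for 30–60 minutes at room temperature; luminescence read, quantitative HTS format.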
D1 PAM – potentiators of human D1 dopamine receptor. P21728. HEK293 TREx D1 cells, calcium flux, dopamine EC20 potentiation. potentiation, % at 10 µM. 0.036% of 360,000 active; in the data active means potentiation above about 30%; further: 0% is about no effect
Numbers without * were called inactive; ? = inconclusive; / = no result shown.

SMILES | DRD3 agonist | D1 ag | D1 antag | D3 antag | D1 PAM
Cc1cc(C)c(NC(=O)CCCn2c(C)c3cnn(-c4ccccc4)c(=O)c3c2C)c(C)c1 | -4 | 13 | -10 | / | -2
O/N=C/c1cn(-c2ccccc2)nc1-c1ccccc1 | 45* | -1 | -18 | 55 | -12
CCN(Cc1ccc2c(c1)OCCO2)C(=O)CSc1nc(C)nc2sc(C)c(C)c12 | 31* | 9 | -20 | 54 | /
c1ccc(CNc2ncnc3c2cnn3-c2ccccc2)cc1 | 0 | 3 | -3 | ? | -4
CC(NC(=O)COC(=O)c1ccco1)c1ccccc1 (stereo unspecified) | -4 | 3 | -12 | -19 | -1
N#Cc1nc(-c2ccccc2)oc1NCCN1CCCCC1 | 0 | 4 | -6 | -72* | -3
Cc1cccc(Cn2nnc(C(=O)Nc3cc(C)ccc3C)c2N)c1 | -16 | 10 | 15 | / | 3
CCc1ccc(NC(=O)N(CCCN2CCOCC2)C(C)c2cc3cccc(OC)c3o2)cc1 (stereo unspecified) | -14 | 0 | -15 | -53* | -4
N#CC1=C(N)Oc2ccc3ccc(O)cc3c2C1c1cccnc1 (stereo unspecified) | 3 | 1 | -76* | -16 | -7
CCc1ccc(CNC(=O)C2CCN(C(=O)c3ccc(-n4ccc5ccccc54)s3)CC2)cc1 | 15 | 3 | -23 | / | -4
CSc1ccc(C(=O)C2CCCN(C(=O)Cc3nonc3C)C2)cc1 (stereo unspecified) | 16 | 0 | -7 | -84* | -8
O=C(NCCCCc1ccccc1)C1CC(c2ccc(C(F)(F)F)cc2)=NO1 (stereo unspecified) | 58* | 12 | -14 | 53 | -4
CCCCc1ccc(Nc2nc(CCC)cc(=O)[nH]2)cc1 | 4 | 1 | 2 | 12 | 0
Cc1nn(C(=O)c2cccc(F)c2)c(C)c1S(=O)(=O)N1CCCCCC1 | -1 | 2 | -2 | / | -1
CC(=O)c1cccc(NC(=O)c2sc(-n3nc(C)c(Cc4ccc5c(c4)OCO5)c3C)nc2C)c1 | -9 | 15 | -3 | / | 1
O=c1c2cc(-c3ccccc3)sc2nc2n1N=C(c1ccccc1)CS2 | -1 | 4 | 24 | -6 | 3
CCOc1ccc(OCCC(=O)OCC(=O)N2CCN(S(=O)(=O)c3ccc(Cl)cc3)CC2)cc1 | -10 | 8 | -32* | -20 | -6
COc1ccccc1/C=C/C=N/n1c(COc2ccccc2)n[nH]c1=S | -6 | 5 | 0 | -86* | -5
Oc1c(C(c2ccc(Cl)cc2)N2CCC3(CC2)OCCO3)sc2nc(-c3ccco3)nn12 (stereo unspecified) | -11 | -3 | / | / | 2
CC1(C)C(=O)N(CC(=O)Nc2cccc(F)c2)c2ccc(S(=O)(=O)N3CCCCC3)cc21 | 5 | 1 | 19 | / | -3
C=CC(=O)Oc1ccc(N2Cc3ccccc3C2=O)cc1 | -2 | / | / | -64* | /
Cn1c(C(=O)NCc2cccc(F)c2)cc2cc(S(=O)(=O)N3CCCCC3)ccc21 | 4 | 4 | -54* | / | -1
CC(C)CCCN1CCN=C1N(C)C | 16 | 2 | -9 | 4 | 2
CCCCc1nn2c(C)c(-c3ccc(OCC)cc3)nc2s1 | -3 | 1 | 6 | / | -3
CCOc1ccccc1OCC(=O)Nc1cc(S(=O)(=O)N2CCCCC2)ccc1N1CCN(CC)CC1 | -12 | 3 | -36* | ? | -8
SMILES | DRD3 agonist | D1 ag | D1 antag | D3 antag | D1 PAM
Nc1ccn(CC(=O)NCCNc2ccc([N+](=O)[O-])cn2)c(=O)n1 | 98* | 1 | / | 7 | 3
Cn1c(-n2cccc2)c(-c2c(-c3ccccc3)[nH]c3c2c(=O)n(C)c(=O)n3C)c(=O)n(C)c1=O | 1 | 0 | 4 | / | 0
CCCc1ccc(S(=O)(=O)Nc2ccc(C)c(NS(C)(=O)=O)c2)cc1 | -7 | 13 | -19 | -12 | -7
CCOc1ccc(CCNC(=O)CN2C(=O)COc3ccc(S(=O)(=O)N4CCC(C)CC4)cc32)cc1 | 4 | 1 | -20 | / | -2
CC(C)Oc1ccc(CNC(=O)CCn2c(=O)c3cccn3c3ccc(F)cc32)cc1 | -15 | -2 | 0 | / | 0
COc1ccc(Nc2ncc(C(=O)N3CCN(c4cccc(Cl)c4)CC3)c3ccccc23)cc1 | 4 | -1 | -5 | / | -1
O=C(COC(=O)c1ccc([N+](=O)[O-])o1)Nc1cccc(S(=O)(=O)N2CCCCC2)c1 | 0 | 9 | -31* | 1 | -8
NC(=S)NNc1ccnc2cc(Cl)ccc12 | -9 | 1 | -11 | -24 | -5
Cc1ccc(NC(=O)c2sc3nc(-c4ccncc4)ccc3c2N)cc1 | 3 | 165* | -5 | / | 14
OCC(O)C1OC(c2ccco2)OC(CO)C1O (stereo unspecified) | 6 | / | / | 4 | /
C[C@@H](NC(=O)C1(c2ccccc2)CCN(C(=O)OC(C)(C)C)CC1)C(=O)N[C@@H](C(=O)O)c1ccccc1 | -14 | 1 | -52* | ? | -3
COc1ccccc1N(CC(=O)Nc1c(C)n(C)n(-c2ccccc2)c1=O)S(=O)(=O)c1ccc(C)cc1 | 16 | 1 | 1 | -3 | -2
COc1ccccc1CNS(=O)(=O)CCNC1CC1 | 32* | / | / | -3 | /
Cc1nc2ccccc2n1CCc1nc2c3ccccc3nc(SCc3ccc(C#N)cc3)n2n1 | -1 | 3 | -7 | / | -1
CN(C)CCN1CCN(C2CN(Cc3cn(Cc4ccc(Cl)cc4)nn3)S(=O)(=O)C2)CC1 (stereo unspecified) | -1 | / | / | -51* | /
CC(=O)CCc1ccc(OCCCCN2CCC(Cc3ccccc3)CC2)cc1 | -11 | 9 | / | ? | -10
COC(=O)CCS(=O)(=O)c1nc(-c2ccccc2)cc(C(F)(F)F)n1 | -61 | -2 | 43 | -78* | -10
Cc1ccc2cc3cc(C(=O)NCCCN4CCc5ccccc5C4)oc3nc2c1 | -12 | 1 | -3 | -55* | -1
CCOc1cc(OCC)cc(C(=O)NCCN2CCC(n3c(=O)[nH]c4ccccc43)CC2)c1 | -8 | / | / | -95* | /
Cc1ccc(NC(=S)C2=C(O)c3sccc3N(C)S2(=O)=O)cc1 | 4 | -2 | / | -88* | -2
CCn1ncc(S(=O)(=O)Nc2cccnc2)c1C | -7 | 2 | -41* | -9 | -10
Cc1ccc(S(=O)(=O)NC(=O)COc2cc(C)ccc2C(C)C)cc1 | -7 | 8 | -44* | -55* | 3
CC1(C)N([O-])C2=C(c3ccccc3C2=O)[N+](=O)C1(C)C | 1 | 2 | -32* | -5 | -2
CCCc1nc(C)cc(N2CCN(c3ccccc3)CC2)n1 | 3 | 8 | -6 | 23 | -3
CCc1ccc(C2c3c(-c4cc(C)ccc4O)n[nH]c3C(=O)N2CCO)cc1 (stereo unspecified) | 7 | 3 | -2 | / | 2
c1ccc(-c2nn3c(Cn4cnc5ccccc54)nnc3s2)cc1 | -3 | 4 | -33* | 14 | -11
CCOC(=O)c1ccccc1NC(=O)c1cc2c(s1)-c1ccccc1SC2 | -13 | 3 | -45* | / | 0

Bioassay records deposited in PubChem by National Center for Advancing Translational Sciences (NCATS).
